From PubChem BioAssay (Tox21)
Records with an inconclusive call do not appear. Calls of active or inactive are those of the source. Unless noted, the call rests on the fitted dose curve; in most records, active means well fitted curve in the direction sought with a large enough effect in the repeat runs; inconclusive means weak or mixed curves; inactive means no such curve, though single readings can be large; an effect the other way counts as inactive or inconclusive.

Tests used:
[1] = qHTS assay to identify small molecule antagonists of the retinoid-related orphan receptor gamma (ROR-gamma) signaling pathway - cell viability counter screen (AID 1159520); further: nearly all actives have a fitted effect of over 50% in size; further: potency means the concentration at half of the fitted maximal effect
Outline: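 Cytotoxicity was read from cellular ATP (CellTiter-Glo luminescence) after 16 hr at 37 C with 1 uM doxycycline induction. The inducer was added 2 hr after compound transfer to Tet-on ROR gamma CHO cells.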

[2] = target: Nuclear receptor ROR-gamma (Homo sapiens) (UniProt P51449); assay: qHTS assay to identify small molecule antagonists of the retinoid-related orphan receptor gamma (ROR-gamma) signaling pathway (AID 1159521; further: nearly all actives have a fitted effect of over 50% in size; further: potency means the concentration at half of the fitted maximal effect)
Outline: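 Screening format: cell-based luciferase reporter in CHO cells with doxycycline-inducible RORγ. Compound pre-exposure lasts 2 h, doxycycline is 1 uM final, induction runs 16 h at 37 C, and ONE-Glo luminescence is read.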

[3] = qHTS assay to identify small molecule agonists of the AP-1 signaling pathway - cell viability counter screen (AID 1159525; calls by dose curve; further: nearly all actives have a fitted effect of over 55% in size; further: potency means the concentration at half of the fitted maximal effect)
Outline: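 Luminescent ATP readout (Cell Titer Glo, 30 min RT), normalised to DMSO and tetra n-octyl ammonium bromide controls. Cells were ME-180 AP-1-bla in 0.5% dialyzed FBS Opti-MEM, with a 5 h, 37 °C compound exposure.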

[4] = qHTS assay to identify small molecule agonists of the AP-1 signaling pathway (AID 1159526; calls by dose curve; further: on the % scale 0 is the no-effect control and ±100 the full control effect)
[5] = target: Retinoic acid receptor RXR-alpha (Homo sapiens) (UniProt P19793); assay: qHTS assay to identify small molecule agonists of the RXR signaling pathway (AID 1159527; calls by dose curve; further: on the % scale 0 is the no-effect control and ±100 the full control effect; nearly all actives have a fitted effect of over 35% in size)
Chain of Retinoic acid receptor RXR-alpha (Homo sapiens) (P19793 whole entry, looked up): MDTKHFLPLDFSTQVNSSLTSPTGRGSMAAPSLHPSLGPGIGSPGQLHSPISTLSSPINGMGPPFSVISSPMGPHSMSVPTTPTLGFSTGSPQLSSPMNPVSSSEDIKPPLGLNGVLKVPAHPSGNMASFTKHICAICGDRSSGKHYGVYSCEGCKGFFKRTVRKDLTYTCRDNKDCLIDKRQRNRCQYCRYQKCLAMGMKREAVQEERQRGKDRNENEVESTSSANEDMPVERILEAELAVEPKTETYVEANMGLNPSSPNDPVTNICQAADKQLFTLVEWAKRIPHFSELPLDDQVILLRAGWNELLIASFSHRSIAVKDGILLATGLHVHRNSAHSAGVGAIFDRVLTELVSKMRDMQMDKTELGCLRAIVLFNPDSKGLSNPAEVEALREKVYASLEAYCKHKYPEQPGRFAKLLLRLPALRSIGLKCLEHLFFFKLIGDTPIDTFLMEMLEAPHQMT
Outline: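 Fluorescence ratio readout (460 vs 530 nm) from GeneBLAzer RXR-alpha HEK 293T cells after 16 hr compound treatment; cells seeded 5 hr beforehand in low-serum, charcoal-stripped medium.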

[6] = qHTS assay to identify small molecule antagonists of the retinoid acid receptor (RAR) signaling pathway - cell viability counter screen (AID 1159551); further: nearly all actives have a fitted effect of over 35% in size; further: potency means the concentration at half of the fitted maximal effect
Outline: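 C3RL4 RARE-luciferase cells, 1,000/well, incubated overnight, then dosed with compound plus 1 uM retinol (final). After 6 hr at 37 C, viability read by CellTiter-Glo ATP luminescence following 30 min at room temperature.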

[7] = qHTS assay to identify small molecule antagonists of the retinoic acid receptor (RAR) signaling pathway (AID 1159552; further: nearly all actives have a fitted effect of over 50% in size; further: potency means the concentration at half of the fitted maximal effect)
Outline: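 Using a RARE-driven luciferase construct in C3RL4 cells, retinol at 1 uM final provided the agonist stimulus while compounds were co-applied. After 6 hours at 37 C, luminescence was recorded to flag inhibitors of retinol signaling.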

[8] = qHTS assay to identify small molecule agonists of the RXR signaling pathway - cell viability counter screen (AID 1159529); further: nearly all actives have a fitted effect of over 50% in size; further: potency means the concentration at half of the fitted maximal effect
Outline: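 Viability read-out for the RXR-alpha agonist qHTS: luminescent CellTiter-Glo signal after 30 min at RT. HEK 293T bla reporter cells, 2% charcoal-stripped FBS, 16 hr compound incubation; tetraoctyl ammonium bromide as cytotoxic control.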

[9] = qHTS assay to identify small molecule antagonists of the peroxisome proliferator-activated receptor delta (PPARd) signaling pathway - cell viability counter screen (AID 743213); further: nearly all actives have a fitted effect of over 50% in size; further: potency means the concentration at half of the fitted maximal effect
Outline: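 Viability counter-screen, qHTS format: PPARd-bla HEK293H, L165041 300 nM final, 17 h compound exposure at 37 C, CellTiter-Glo luminescence after 30 min RT.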

[10] = qHTS assay to identify small molecule agonists of the farnesoid-X-receptor (FXR) signaling pathway - cell viability counter screen (AID 743218); further: nearly all actives have a fitted effect of over 45% in size; further: potency means the concentration at half of the fitted maximal effect
Outline: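 FXR-UAS-bla HEK 293T cells exposed to compounds for 16 h at 37C. Cytotoxicity read in the same wells by CellTiter-Glo luminescence after 30 min at room temperature, following the beta-lactamase FRET read.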

[11] = qHTS assay to identify small molecule antagonists of the farnesoid-X-receptor (FXR) signaling pathway - cell viability counter screen (AID 743221; active means well fitted cell-killing curve with a large enough effect in the repeat runs, not every such curve was filed as active)
Outline: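 Compound effects on cell number were measured as CellTiter-Glo luminescence in HEK 293T cells expressing FXR-UAS-bla, after 16 h at 37 C with 50 uM CDCA (final).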

[12] = target: Vitamin D3 receptor (Homo sapiens) (UniProt P11473); assay: qHTS assay to identify small molecule antagonists of the vitamin D receptor (VDR) signaling pathway (AID 743223; active means well fitted inhibition curve with a large enough effect in the signal ratio in the repeat runs, not every such curve was filed as active; the % refers to the signal ratio; further: potency means the concentration at half of the fitted maximal effect)
Chain of Vitamin D3 receptor (Homo sapiens) (P11473 whole entry, looked up): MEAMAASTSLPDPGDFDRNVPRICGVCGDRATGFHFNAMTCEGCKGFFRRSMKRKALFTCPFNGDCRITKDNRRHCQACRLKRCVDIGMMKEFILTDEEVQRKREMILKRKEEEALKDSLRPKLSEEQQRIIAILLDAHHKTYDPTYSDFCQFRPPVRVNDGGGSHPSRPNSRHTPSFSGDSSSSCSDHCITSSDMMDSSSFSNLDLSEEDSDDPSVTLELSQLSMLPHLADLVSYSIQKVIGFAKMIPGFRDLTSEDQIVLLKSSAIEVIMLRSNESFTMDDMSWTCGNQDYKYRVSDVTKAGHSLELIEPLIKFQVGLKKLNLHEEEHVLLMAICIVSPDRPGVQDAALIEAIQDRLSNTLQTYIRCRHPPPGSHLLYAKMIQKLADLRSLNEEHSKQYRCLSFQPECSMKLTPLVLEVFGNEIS
Outline: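 Beta-lactamase activity in VDR-bla cells is measured by FRET substrate fluorescence (2 h, room temperature) after cells spend 16 h at 37C with test compound and 3 nM final 1alpha,25-dihydroxyvitamin D3.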

[13] = qHTS assay to identify small molecule agonists of the vitamin D receptor (VDR) signaling pathway - cell viability counter screen (AID 743224)
Outline: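 VDR-bla cells, 4 h after plating, exposed to compounds for 16 h at 37C; viability then read in the same wells as CellTiter-Glo luminescence after 30 min at room temperature, following the bla FRET read.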

[14] = qHTS assay to identify small molecule antagonists of the vitamin D receptor (VDR) signaling pathway - cell viability counter screen (AID 743225)
Outline: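 In this counter screen, VDR-bla HEK 293T cells receive test compound plus 3 nM final calcitriol for 16 h at 37C. Room-temperature steps of 2 h with the beta-lactamase substrate, then 30 min with CellTiter-Glo, precede the luminescence read.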

[15] = target: Peroxisome proliferator-activated receptor delta (Homo sapiens) (UniProt Q03181); assay: qHTS assay to identify small molecule antagonists of the peroxisome proliferator-activated receptor delta (PPARd) signaling pathway (AID 743215; active means well fitted inhibition curve with a large enough effect in the signal ratio in the repeat runs, not every such curve was filed as active; the % refers to the signal ratio;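 further: cells stimulated with agonist L165041 at 300 nM final during compound exposure; potency means the concentration at half of the fitted maximal effect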)
Chain of Peroxisome proliferator-activated receptor delta (Homo sapiens) (Q03181 whole entry, looked up): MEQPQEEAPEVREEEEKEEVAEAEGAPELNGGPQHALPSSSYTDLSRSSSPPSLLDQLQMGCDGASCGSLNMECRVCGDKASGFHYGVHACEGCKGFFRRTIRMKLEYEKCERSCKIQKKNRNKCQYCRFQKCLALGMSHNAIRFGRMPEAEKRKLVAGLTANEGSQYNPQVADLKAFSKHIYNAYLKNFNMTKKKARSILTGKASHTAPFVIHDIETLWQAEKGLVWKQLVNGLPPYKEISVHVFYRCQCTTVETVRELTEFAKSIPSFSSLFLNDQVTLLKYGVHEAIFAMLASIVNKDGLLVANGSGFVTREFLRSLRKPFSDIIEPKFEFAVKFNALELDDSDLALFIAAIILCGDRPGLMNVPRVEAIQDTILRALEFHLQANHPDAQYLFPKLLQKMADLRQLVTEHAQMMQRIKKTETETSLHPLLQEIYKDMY
Outline: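 PPARd-bla HEK293H cells (UAS-bla reporter) preincubated 5 h, then given compound plus 300 nM final L165041 agonist for 17 h at 37 C. Beta-lactamase activity read by LiveBLAzer B/G FRET substrate fluorescence after 2 h at room temperature.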

[16] = target: Vitamin D3 receptor (Homo sapiens) (UniProt P11473); assay: qHTS assay to identify small molecule agonists of the vitamin D receptor (VDR) signaling pathway (AID 743222; calls by dose curve; further: on the % scale 0 is the no-effect control and ±100 the full control effect)
Outline: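 VDR-bla cells plated 4 h at 37 C, then exposed to compounds for 16 h at 37 C. Beta-lactamase reporter activity measured by fluorescence after 2 h room-temperature loading with LiveBLAzer B/G FRET substrate.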

[17] = qHTS assay to identify small molecule agonists of the retinoic acid receptor (RAR) signaling pathway (AID 1159553); further: on the % scale 0 is the no-effect control and ±100 the full control effect
Outline: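 C3RL4 RARE-luciferase cells were seeded at 1,000/well and grown overnight at 37 C, then exposed to compounds for 6 hr at 37 C, 5% CO2. Luciferase reagent was added and luminescence was read after 30 min at room temperature.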

[18] = qHTS assay to identify small molecule antagonists of the estrogen related receptor (ERR) signaling pathway - cell viability counter screen (AID 1224818);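 further: series mostly up to about 46 µM; viability measured after 17.5 h of compound exposure; on the % scale 0 is the no-effect control and ±100 the full control effect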
Outline: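 ERR cells, 2,000 per well, compound added after 6 h and incubated 17.5 h at 37 C. Viability read by CellTiter-Fluor fluorescence after a further 30 min at 37 C.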

[19] = target: Bile acid receptor (Homo sapiens) (UniProt Q96RI1); assay: qHTS assay to identify small molecule agonists of the farnesoid-X-receptor (FXR) signaling pathway (AID 743220; active means well fitted activation curve with a large enough effect in the signal ratio in the repeat runs, not every such curve was filed as active; the % refers to the signal ratio; further: on the % scale 0 is the no-effect control and ±100 the full control effect)
Chain of Bile acid receptor (Homo sapiens) (Q96RI1 whole entry, looked up): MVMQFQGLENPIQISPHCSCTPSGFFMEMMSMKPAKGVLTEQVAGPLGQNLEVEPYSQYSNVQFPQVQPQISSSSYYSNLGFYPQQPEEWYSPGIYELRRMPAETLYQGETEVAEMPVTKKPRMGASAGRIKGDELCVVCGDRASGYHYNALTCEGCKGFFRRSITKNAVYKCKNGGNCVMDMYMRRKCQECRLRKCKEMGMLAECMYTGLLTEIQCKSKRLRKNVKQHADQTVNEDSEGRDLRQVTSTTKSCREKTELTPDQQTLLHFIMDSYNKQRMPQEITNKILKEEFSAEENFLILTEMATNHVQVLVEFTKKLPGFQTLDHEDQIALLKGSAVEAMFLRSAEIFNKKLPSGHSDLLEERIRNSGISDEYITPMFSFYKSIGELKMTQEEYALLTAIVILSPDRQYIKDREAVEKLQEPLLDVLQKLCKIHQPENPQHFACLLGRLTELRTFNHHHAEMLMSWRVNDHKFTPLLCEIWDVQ
Outline: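 Beta-lactamase reporter under UAS control in GeneBLAzer FXR HEK 293T cells (5000/well) measured with LiveBLAzer FRET substrate after 2 h at room temperature. Compound exposure lasted 16 h at 37C.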

CCOC(=O)[C@H](C)O
inactive: Potency [1] | Potency [2] | Potency [3] | Potency [4] | Potency [5] | Potency [6] | Potency [7]

CC(C)=NNC(N)=S
inactive: Potency [1] | Potency [2] | Potency [3] | Potency [8] | Potency [6]

CCCCCCCCCCCCS(=O)(=O)Cl
inactive: activity, negative = cytotoxicity [1] -7.74% [at 19 µM] | activity change, negative = inhibition [2] 0.574% [at 19 µM] | viability change, negative = cytotoxic [3] -17.5% [at 15.8 µM] | activation [4] -7.42% [at 15.8 µM] | activation [5] -13.1% [at 15.8 µM] | activity, negative = inhibition [7] -0.011% [at 19 µM]

COCCC(=O)OC
inactive: Potency [1] | Potency [2] | Potency [3] | Potency [5] | Potency [8] | Potency [6] | Potency [7]

N#Cc1ccc(C/C(=N/NC(=O)Nc2ccc(OC(F)(F)F)cc2)c2cccc(C(F)(F)F)c2)cc1
inactive: Potency [1] | Potency [2] | Potency [3] | Potency [6]

O=C1C=CC(=O)N1c1cccc(N2C(=O)C=CC2=O)c1
active: Potency [1] 12.2 µM | Potency [2] 3.86 µM | Potency [3] 13.8 µM | Potency [8] 11 µM | Potency [6] 21.7 µM | Potency [7] 10.9 µM

CCCCCN=C(N)N/N=C/c1c[nH]c2ccc(OC)cc12
active: Potency [9] 33.5 µM | Potency [10] 13.3 µM | Potency [11] 29.8 µM | Potency [12] 13.4 µM | Potency [13] 29.8 µM | Potency [14] 16.9 µM | Potency [1] 26.6 µM | Potency [2] 33.5 µM | Potency [3] 23.9 µM | Potency [8] 7.56 µM | Potency [6] 29.8 µM | Potency [7] 13.3 µM

CCCCCCCCOC(=O)c1cc(O)c(O)c(O)c1
inactive: outcome [16] | Potency [7]
active: Potency [9] 43.6 µM | Potency [15] 49 µM | Potency [12] 54.9 µM | Potency [13] 24.5 µM | Potency [14] 27.5 µM | Potency [1] 2.43 µM | Potency [2] 1.93 µM | Potency [3] 54.9 µM | Potency [8] 43.6 µM

O=C(N[C@H](CO)[C@H](O)c1ccc([N+](=O)[O-])cc1)C(Cl)Cl
inactive: Potency [9] | Potency [10] | Potency [1] | Potency [2] | Potency [4] | Potency [5] | Potency [8] | Potency [17] | Potency [18]

CCC(O)CO (configuration not stated)
inactive: Potency [1] | Potency [3] | Potency [4] | Potency [5] | Potency [8] | Potency [6]

C[C@H]1O[C@@H](O[C@H]2CC[C@@]3(C)[C@H](CC[C@@H]4[C@@H]3C[C@@H](O)[C@]3(C)[C@@H](C5=CC(=O)OC5)CC[C@]43O)C2)C[C@H](O)[C@@H]1O[C@H]1C[C@H](O)[C@H](O[C@H]2C[C@H](O)[C@H](O[C@@H]3O[C@H](CO)[C@@H](O)[C@H](O)[C@H]3O)[C@@H](C)O2)[C@@H](C)O1
active: Potency [13] 0.298 µM | Potency [14] 0.338 µM
inactive: outcome [19] | Potency [1] | Potency [2] | Potency [4] | Potency [6] | Potency [7] | Potency [17]
